Rows were chosen to be rich in hits. Some 4.2% of all compounds tested hit in one or more screens of this group.
NALP1 yeast inh = NALP1 inflammasome inhibitors in reconstituted yeast, colorimetric, S. cerevisiae, triplicate retest; S. cerevisiae NALP1/ASC/caspase-1 growth, X-gal OD620, 72 h; inhibition, % at 10 µM; 280,000 tested, 0.61% active; in the data active = inhibition mostly above about 24%, no sharp cut-off; inactive = mostly below about 32%
TIM10 inh = growth inhibitors of isogenic TIM10 control yeast, primary screen, counter-screen for tim10-1 yeast inhibitor project, luminescence, uHTS; S. cerevisiae TIM10 strain growth, BacTiter-Glo luminescence, 24 h; inhibition, % at 10 µM; 330,000 tested, 1.4% active;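 active = inhibition of 40% or more at the single tested concentration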;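 note: wild-type TIM10 isogenic control strain grown at permissive 25 °C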
PfHsp90 yeast 2 = growth inhibition of PfHsp90-expressing yeast, primary screen, antimalarial PfHsp90 inhibitor project, S. cerevisiae, BacTiter-Glo luminescence, single point, set 2. BacTiter-Glo ATP, 48 h; yeast lacking PDR1 and PDR3 efflux regulators. inhibition, % at 9.4 µM. 310,000 tested, 0.32% active. AID 504621, 2011;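 active = every replicate shows inhibition above about 80%, whatever the replicate mean, limit read from the data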
tim23-1 inh = growth inhibitors of tim23-1 mutant yeast, primary screen, luminescence, uHTS; 330,000 tested, 1.3% active; inhibition, % at 20 µM; S. cerevisiae tim23-1 growth, BacTiter-Glo luminescence, 24 h; AID 463212, 2010;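 active = growth inhibition of the mutant yeast at or above 50%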;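 note: temperature-sensitive mutant grown at 25 °C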
tim10-1 inh = growth inhibitors of tim10-1 mutant yeast, primary screen, luminescence, uHTS; S. cerevisiae tim10-1 ts strain growth, BacTiter-Glo, 24 h; inhibition, % at 20 µM; 330,000 tested, 2.2% active; AID 463190, 2010;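 active = inhibition of at least 40%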;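 note: mutant grown at 25 °C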
NALP3 yeast inh = NALP3 inflammasome inhibitors in reconstituted yeast, primary screen, luminescence, uHTS | Yeast reconstituted NLRP3/ASC/caspase-1, beta-gal luminescence, 24 h | inhibition, % at 10 µM | 330,000 tested, 0.39% active | AID 2825, 2010;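 active = inhibition of 50% or more; inactive = inhibition below 50%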
tim10-1 conf = growth inhibitors of tim10-1 mutant yeast, confirmation, single concentration, luminescence, S. cerevisiae | shares compounds with tim10-1 inh | S. cerevisiae tim10-1 ts strain growth, BacTiter-Glo, 24 h | inhibition, % at 20 µM | 7,400 tested, 56% active | AID 463213, 2010;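 active = inhibition of yeast growth at or above a set limit in either of two repeat tests at 20 µM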;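 note: tim10-1 mutant grown at permissive 25 °C to find synthetic lethal compounds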
tim10 confirm = growth inhibitors of wild-type TIM10 yeast, confirmation, counter-screen for tim10-1 synthetic lethality project, single concentration, luminescence, S. cerevisiae. shares compounds with TIM10 inh. S. cerevisiae tim10 strain growth, BacTiter-Glo luminescence, 24 h. inhibition, % at 10 µM. 4,600 tested, 63% active. AID 463215, 2010;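 active = inhibition of yeast growth at or above a set limit in either of two replicates at 10 µM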; note: this counterscreen used the strain with wild-type TIM10
tim23-1 conf = tim23-1 mutant yeast growth inhibitors, confirmation, luminescence, single concentration | 4,400 tested, 83% active | shares compounds with tim23-1 inh | inhibition, % at 20 µM | S. cerevisiae tim23-1 growth, BacTiter-Glo luminescence, 24 h;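 active = inhibition above about 39% in either of two replicate wells at 20 µM, limit read from the data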;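 note: temperature-sensitive tim23-1 mutant grown at 25 °C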
Of the large screens only hits and unclear results are named; the others gave an inactive call (follow-up assays come after a bar, where shown).

CC(C)(C)N(NC(=O)c1ccccc1)C(=O)c1ccccc1	TIM10 inh 40 | tim10 confirm inactive
O=c1c(C=NCc2cccs2)c(O)n(C2CCCCC2)c(=O)n1C1CCCCC1	none
COc1ccc(CCNCc2ccccc2F)cc1	none
CC1(C)C2SCC(=O)N2CCN1CC(=O)NN (stereo not drawn)	none
CN1C(=O)NC(=O)/C(=C/c2ccc([N+](=O)[O-])o2)C1=O	none (no result: PfHsp90 yeast 2)
O=C1N[C@H](Cc2ccccc2)C(=O)N2[C@@H]3[C@H](C[C@@H]12)c1ccccc1N3OOSc1ccccc1	TIM10 inh 41 (no result: NALP1 yeast inh) | tim10 confirm inactive
CCN(CC)C(=O)c1ccc(NC(=O)Nc2ccccc2F)cc1	TIM10 inh 42, tim23-1 inh 66, tim10-1 inh 56 | tim10-1 conf 68 | tim10 confirm 40 | tim23-1 conf 64
CN1CCN(c2nc3ccccn3c(=O)c2C=C2C(=O)N(C)C(=O)N(C)C2=O)CC1	none
COc1ccc(NC(=O)[C@@H](NC(=O)N2C[C@H]3C[C@@H](C2)c2cccc(=O)n2C3)C(C)C)cc1	none
C[C@]12CC[C@@H](O)CC1=CCC1C2CC[C@]2(C)C(=O)[C@H](F)CC12 (stereo partly drawn)	none (no result: NALP1 yeast inh)
CCN(CC)C(=O)c1ccc(NC(=O)CCCSc2ccccc2)cc1	none
Cc1cccc(-n2c(-c3ccccc3)nc3ccccc3c2=O)n1	none
O=c1c2ccccc2nc(/C=C/c2ccc([N+](=O)[O-])o2)n1-c1ccc(O)cc1	none
CC(C)Sc1nnc([C@@H](N)Cc2ccccc2)o1	none
CC(C)C(=O)c1cn(Cc2ccc(C#N)cc2)c2ccccc12	TIM10 inh 41 | tim10 confirm inactive
N=C(N)c1c(O)n(C2CCCCC2)c(=O)n(C2CCCCC2)c1=O	tim23-1 inh 66, tim10-1 inh 54 | tim10-1 conf 33 | tim23-1 conf 52
Cc1ccc(-c2cc(-c3ccccc3)cc(-c3ccccc3)[n+]2-c2ccccc2)cc1	TIM10 inh 41 (no result: NALP1 yeast inh) | tim10 confirm 35
CN1C(=O)NC(=O)/C(=C/c2ccc([N+](=O)[O-])s2)C1=O	TIM10 inh 90, tim23-1 inh 71, tim10-1 inh 74 (no result: NALP1 yeast inh) | tim10-1 conf 67 | tim10 confirm 44 | tim23-1 conf 80
CN1CCC(c2c[nH]c3ccc(O)cc23)CC1	none (no result: NALP1 yeast inh, TIM10 inh, tim23-1 inh, tim10-1 inh, NALP3 yeast inh)
O=C1NC(=O)N(c2ccccc2)C(=O)/C1=C\c1ccc([N+](=O)[O-])s1	TIM10 inh 85, tim23-1 inh 68, tim10-1 inh 66 (no result: NALP1 yeast inh, PfHsp90 yeast 2) | tim10-1 conf 76 | tim10 confirm inactive | tim23-1 conf 76
C[C@@H]1CC[C@@]2(NC1)O[C@H]1C[C@H]3[C@@H]4CC=C5C[C@@H](O)CC[C@]5(C)[C@H]4CC[C@]3(C)[C@H]1[C@@H]2C	NALP1 yeast inh 36, TIM10 inh 49, tim23-1 inh 54, tim10-1 inh 51 | tim10-1 conf inactive | tim10 confirm 51 | tim23-1 conf 68
COCCNC(=O)Cn1cc(C(=O)c2ccccc2F)c2ccccc21	none (no result: NALP1 yeast inh)
O=C(Nc1cccc(C(F)(F)F)c1)c1cccn(Cc2ccc3c(c2)OC(F)(F)O3)c1=O	TIM10 inh 44, tim10-1 inh 49 (no result: PfHsp90 yeast 2) | tim10-1 conf inactive | tim10 confirm 35
Cc1cccc(-n2c(/C=C/c3ccc([N+](=O)[O-])o3)nc3ccccc3c2=O)c1	TIM10 inh 47, tim10-1 inh 57 | tim10-1 conf 51 | tim10 confirm inactive
c1ccc(-c2[nH]c(-c3ccccc3)[n+](CC3CO3)c2-c2ccccc2)cc1 (stereo not drawn)	TIM10 inh 48, tim23-1 inh 55, tim10-1 inh 49 | tim10-1 conf 34 | tim10 confirm inactive | tim23-1 conf 50
CC1CCCC(C)N1/N=C/c1c[nH]c2ccc(Br)cc12 (stereo not drawn)	NALP1 yeast inh 65, TIM10 inh 42 | tim10 confirm inactive
Cc1[nH]n(-c2ccccc2)c(=O)c1C(c1ccc([N+](=O)[O-])cc1)c1c(C)[nH]n(-c2ccccc2)c1=O	TIM10 inh 46, tim10-1 inh 56 | tim10-1 conf 44 | tim10 confirm 33
COc1ccc(OC)c(N2C(=O)NC(=O)/C(=C\c3ccc([N+](=O)[O-])s3)C2=O)c1	TIM10 inh 84, PfHsp90 yeast 2 91, tim23-1 inh 52, tim10-1 inh 69 | tim10-1 conf 73 | tim10 confirm 40 | tim23-1 conf 72
C=CC(=O)NCNC(=O)C=C	none (no result: NALP1 yeast inh)
CCOP(=O)(OCC)/C(C#N)=C/c1ccc(Br)cc1	TIM10 inh 51, tim23-1 inh 69, tim10-1 inh 45 | tim10-1 conf 39 | tim10 confirm 52 | tim23-1 conf 56
O=C(COC(=O)Cc1ccccc1)NNC(=O)c1ccc([N+](=O)[O-])cc1	none (no result: NALP1 yeast inh)
CC(=O)c1cc(C(C)=O)c(C)[n+](C)c1C	none
Cc1ccc(-c2cc(-c3ccc(C)cc3)[n+](-c3ccc(C(=O)[O-])cc3)c(-c3ccc(C)cc3)c2)cc1	none (no result: NALP1 yeast inh)
COc1cc(C=C2C(=O)NC(=O)NC2=O)ccc1O	TIM10 inh 94 | tim10 confirm inactive
NC1=C([N+](=O)[O-])C(c2ccc3c(c2)OCO3)c2c(c3ccccc3oc2=O)O1 (stereo not drawn)	none (no result: NALP1 yeast inh, PfHsp90 yeast 2)
Nc1cc(C(=O)Nc2ccc(Cl)cc2)ccc1N1CC2CC(C1)c1cccc(=O)n1C2 (stereo not drawn)	none
O=C(OCC(=O)c1ccc([N+](=O)[O-])cc1)/C(=C/c1ccc(Cl)cc1)NC(=O)c1ccccc1	TIM10 inh 45 | tim10 confirm inactive
CC(C)Oc1cc(-n2c(=S)[nH]c3ccccc3c2=O)c(Cl)cc1Cl	TIM10 inh 45, tim23-1 inh 53, tim10-1 inh 45 | tim10-1 conf inactive | tim10 confirm 42 | tim23-1 conf 52

Screening results (PubChem)
